{"source": "PubChem BioAssay AID588335", "about": "(The Scripps Research Institute Molecular Screening Center, 2011)", "note": "Screen size: about 360,000 compounds; about 4,500 (1.2%) were called active. The sample as a whole holds a higher share of actives than the screen did. A number with no mark means an inactive call. No stated cut-off is given here; in the data, active means inhibition above about 30%; inactive means the rest."}
{"test": "inhibition of GDH and TPI enzymes – biochemical, absorbance, full deck, artefact control for M. tuberculosis FBA inhibitor project, primary screen (AID 588335);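 further: 0% = DMSO wells and 100% = wells lacking the enzyme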", "settings": "GDH-TPI coupled enzyme counterscreen, NADH absorbance; at 4.8 µM; active compounds read high"}
{"compound": "CC(C)(C)c1nnc2sc(SCC(O)=C(C#N)c3nc4ccccc4[nH]3)nn2c1=O", "inhibition": "9.05%"}
{"compound": "CCOC(=O)c1cc(S(=O)(=O)NCCc2ccc(OC)c(OC)c2)cn1C", "inhibition": "1.68%"}
{"compound": "O=C1C2CCCN2C(=O)N1CCCCN1CCN(c2cccc(C(F)(F)F)c2)CC1", "note": "(stereo unspecified)", "inhibition": "15.7%"}
{"compound": "Cc1cc(/C=C2/SC(=O)N(CC(=O)N3CCCC3)C2=O)ccc1N1CCOCC1", "inhibition": "1.85%"}
{"compound": "CC(Oc1ccc2c(-c3ccccc3)cc(=O)oc2c1)C(=O)NC(Cc1c[nH]c2ccccc12)C(=O)O", "note": "(stereo unspecified)", "inhibition": "15.9%"}
{"compound": "CCc1c(C)nc(N)n2c(SCC(=O)NC3CCCCC3)nnc12", "inhibition": "0%"}
{"compound": "Cc1ccc(NC(=O)c2cnc(SCC(=O)NCC3CCCO3)n(C)c2=O)cc1", "note": "(stereo unspecified)", "inhibition": "33.3% (active)"}
{"compound": "Cn1c(SCC(=O)Nc2ccc(N3CCOCC3)cc2)nnc1C(F)(F)F", "inhibition": "2.16%"}
{"compound": "COc1cc(C(=S)NC2CCCCC2)ccc1O", "inhibition": "2.87%"}
{"compound": "COc1cccc(C(=O)N/N=C(\\C)c2cccc(NC(=O)c3ccc(F)cc3)c2)c1OC", "inhibition": "-1.01%"}
{"compound": "CC(C)=CCCC(C)CN1CCC(n2nccc2NC(=O)c2ccccc2)CC1", "note": "(stereo unspecified)", "inhibition": "-14.4%"}
{"compound": "COc1ccc2oc(C(=O)OCC(=O)N(CC(C)C)c3c(N)n(Cc4ccccc4)c(=O)[nH]c3=O)c(C)c2c1", "inhibition": "-3.6%"}
{"compound": "COc1ccc(/C=C(/NC(=O)c2ccc(C)cc2)c2nc3ccccc3[nH]2)cc1OC", "inhibition": "46.6% (active)"}
{"compound": "NC(=S)NN=Cc1ccc(OC(=O)COc2cc(Cl)c(Cl)cc2Cl)cn1", "inhibition": "49.8% (active)"}
{"compound": "COc1ccc(C(=O)/C=C/c2ccc(-c3ccccc3)cc2)cc1CSCC(=O)O", "inhibition": "37.5% (active)"}
{"compound": "Cc1cc(OC(=O)c2ccccc2)c([N+](=O)[O-])c(=O)[nH]1", "inhibition": "3.89%"}
{"compound": "O=c1[nH]c(/C=C\\c2cccc(C(F)(F)F)c2)nc(O)c1[N+](=O)[O-]", "inhibition": "16.2%"}
{"compound": "C/C(=N\\NC(=O)c1cc(-c2ccc(O)cc2)nc2ccccc12)c1cccnc1", "inhibition": "30.9% (active)"}
{"compound": "CSc1nc2ccccc2cc1/C=C(\\C#N)c1ccc(Cl)cc1Cl", "inhibition": "12.3%"}
{"compound": "COc1ccc(OC)c(NC(=O)C2(C)CCN2C(=O)Cc2ccccc2)c1", "note": "(stereo unspecified)", "inhibition": "7.08%"}
{"compound": "CC(C)c1ccccc1OCC(O)CN(CC(O)COc1cccc2ccccc12)C(C)C", "note": "(stereo unspecified)", "inhibition": "6.49%"}
{"compound": "Cc1ccc(-c2cc(C(=O)N/N=C/C=C/c3ccco3)c3ccccc3n2)cc1C", "inhibition": "52.1% (active)"}
{"compound": "Cc1ccc(NC2=NC(c3ccccc3)n3c(nc(C)cc3=O)N2)cc1", "note": "(stereo unspecified)", "inhibition": "4.69%"}
{"compound": "Cc1ccc(S(=O)(=O)N(NC2=NS(=O)(=O)c3ccccc32)C(=O)c2ccccc2)cc1", "inhibition": "4.78%"}
{"compound": "CCOc1ccc(-n2c(SCC(=O)Nc3ccc(OC)cc3)nc3sc4c(c3c2=O)CCN(C)C4)cc1", "inhibition": "19.9%"}
{"compound": "O=C(NC(=S)Nc1ccccc1C(=O)O)c1ccc(-c2ccc(Br)cc2)o1", "inhibition": "40.9% (active)"}
{"compound": "CCCN(CC(=O)NC(=O)NC1CCCCC1)CC(=O)Nc1cc(Cl)ccc1Cl", "inhibition": "-7.58%"}
{"compound": "COc1ccc(/C=C/C(=O)NC(=S)N2CCCC(C(N)=O)C2)cc1", "note": "(stereo unspecified)", "inhibition": "48.8% (active)"}
{"compound": "C/C(=C(\\C#N)C(=O)NCCCN1CCOCC1)N(C)C", "inhibition": "7.8%"}
{"compound": "COc1ccc(CCNC(=O)COC(=O)Cc2cccc(F)c2)cc1", "inhibition": "-8.97%"}
{"compound": "C/C(=N/NC(=S)Nc1ccccc1)c1ccc2c(c1)OCO2", "inhibition": "12.9%"}
{"compound": "O=C(CC1SC(N2CCOCC2)=NC1=O)Nc1ccccc1F", "note": "(stereo unspecified)", "inhibition": "10.5%"}
{"compound": "Cc1ccc(C(=O)NCC(c2cccs2)N(C)C)cc1S(=O)(=O)N1CCOCC1", "note": "(stereo unspecified)", "inhibition": "3.9%"}
{"compound": "CCCn1c(C(=O)c2ccccc2OC)nc2ccccc21", "inhibition": "8.57%"}
{"compound": "CCOC(=O)c1ccc(COC(=O)c2cc(=O)[nH]c3ccccc23)o1", "inhibition": "7.46%"}
{"compound": "COC(=O)C(c1ccccc1)N1CCCCCC1", "note": "(stereo unspecified)", "inhibition": "-4.27%"}
{"compound": "CC(/C=N/NC(=O)c1cc(-c2ccc3ccccc3c2)n[nH]1)=C\\c1ccco1", "inhibition": "17%"}
{"compound": "CCCCSc1[nH]c(=O)c(C(=O)OCC)cc1C#N", "inhibition": "36.1% (active)"}
{"compound": "COc1cc(OC)c(NS(=O)(=O)c2cn(C)cn2)cc1Cl", "inhibition": "-9.45%"}
{"compound": "COc1cc(OC)c(OC)cc1CN1CCN(C(=O)c2cccc3ccccc23)CC1", "inhibition": "0%"}
{"compound": "O=C(OCC(=O)N1CCCCCC1)c1cnc(Cl)c(Cl)c1", "inhibition": "-4.78%"}
{"compound": "O=c1c(Cl)c(NCc2ccc(F)cc2Cl)cnn1C12CC3CC(CC(C3)C1)C2", "inhibition": "-9.45%"}
{"compound": "Cc1cccc(C(=O)OCC(=O)NCC(C)C)c1O", "inhibition": "2.88%"}
{"compound": "CN1CCN(C(=O)c2ccc(-c3ccc(Br)cc3)o2)CC1", "inhibition": "3.5%"}
{"compound": "O=C(NCc1cccnc1)c1cc(C2CCCN(C(=O)CCCc3ccccc3)C2)on1", "note": "(stereo unspecified)", "inhibition": "-5.31%"}
{"compound": "CC(NC(=O)C(=O)N/N=C/c1ccc(Cl)cc1)c1ccccc1", "note": "(stereo unspecified)", "inhibition": "-6.35%"}
{"compound": "Cc1cccc(NS(=O)(=O)c2ccc(-c3cnc(C4CC4)o3)cc2)c1", "inhibition": "-5.68%"}
{"compound": "COc1ccc(-c2noc(C(C)NS(=O)(=O)c3ccc(NC(C)=O)cc3)n2)cc1", "note": "(stereo unspecified)", "inhibition": "-8.81%"}
{"compound": "Cc1cc(=O)[nH]c(N/N=C/c2ccc3c(c2)OCCO3)n1", "inhibition": "46.9% (active)"}
{"compound": "O=C1N=C(N2CCOCC2)S/C1=C\\C=C/c1ccccc1", "inhibition": "31.1% (active)"}
{"compound": "O=C(C[C@H]1C(=O)N(c2ccc(F)c(F)c2)C[C@@H]1Cc1ccccc1)Nc1ccccc1", "inhibition": "-1.2%"}
{"compound": "Cc1ccc(S(=O)(=O)Nc2nc(C)cc(N/N=C/c3ccc(O)cc3)n2)cc1", "inhibition": "31.1% (active)"}
{"compound": "CCOc1ccccc1/C=N/Nc1nc2ccccc2o1", "inhibition": "8.78%"}
{"compound": "Cc1cccc(OCC(=O)NCCNC(=O)c2cccnc2)c1", "inhibition": "-7.55%"}
{"compound": "CCN(CC)c1ccc(/C=N/Nc2nc(C)cc(C)n2)c(O)c1", "inhibition": "31.7% (active)"}
{"compound": "C=C1C2C[C@H](O)C(C)(C)[C@@]2(O)[C@H](O)C[C@]23C[C@@](C)(O)[C@H](CC[C@H]12)[C@H]3O", "note": "(stereo partly specified)", "inhibition": "5.18%"}
{"compound": "CCCc1ccc(OCc2ccc(C(=O)N/N=C/c3cccc([N+](=O)[O-])c3)o2)c(OC)c1", "inhibition": "3.73%"}
{"compound": "CN(CCC1CCOCC1)Cc1cn[nH]c1-c1ccc(-c2ccccc2)cc1", "inhibition": "13%"}
{"compound": "CC(=O)N[C@@H](C)C(=O)N1CCC(n2nccc2NC(=O)CCCc2ccccc2)CC1", "inhibition": "8.3%"}
{"compound": "CSc1ccccc1NC(=O)c1cc(Cl)sc1Cl", "inhibition": "-10.3%"}
{"compound": "COc1ccc(OC)c(/C=N/NC(=O)c2ccc[n+](CC(=O)c3ccccc3)c2)c1", "inhibition": "11.2%"}
{"compound": "O=C(CNC(=O)Cc1ccccc1)NCC(=O)OCC(=O)c1ccccc1Cl", "inhibition": "4.58%"}
{"compound": "Cn1c(NC(=O)c2ccccc2)nc2ccccc21", "inhibition": "41.4% (active)"}
{"compound": "Cc1ccc(S(=O)(=O)N2CCOCC2)cc1C(=O)NC(=S)N(Cc1ccccc1)C(C)C", "inhibition": "-2.59%"}
{"compound": "CCOC(=O)c1sc(/N=C/Nc2nc(C)c(C(=O)OCC)s2)nc1C", "inhibition": "0.95%"}
{"compound": "COCCN(C(=O)c1ccccc1F)c1c(N)n(Cc2ccccc2)c(=O)[nH]c1=O", "inhibition": "-6.6%"}
{"compound": "O=C(Cc1ccccc1)Nc1cccc(C(=O)N/N=C/c2ccco2)c1", "inhibition": "12.2%"}
{"compound": "CCC1Sc2ccc(S(=O)(=O)CCC(=O)NCc3cccs3)cc2NC1=O", "note": "(stereo unspecified)", "inhibition": "10%"}
{"compound": "COc1cc(S(=O)(=O)N2CCN(C(=O)C3CC3)CC2)ccc1NC(C)=O", "inhibition": "7.35%"}
{"compound": "O=C(NC1CCC(O)CC1)c1ccc(S(=O)(=O)NCc2ccco2)cc1", "note": "(stereo unspecified)", "inhibition": "11.2%"}
{"compound": "O=c1[nH]c2c(c(=O)n1-c1ccccc1)CCO2", "inhibition": "6.88%"}
{"compound": "CC(C)N=C1CCCC1C(=S)SSC(=S)C1CCCC1=NC(C)C", "note": "(stereo unspecified)", "inhibition": "32.4% (active)"}
{"compound": "CN(C)c1ccc(-c2nnc(-c3cccnc3)o2)cc1", "inhibition": "30%"}
{"compound": "O=C(CCN1C(=O)c2ccccc2C1=O)NCCCn1ccnc1", "inhibition": "-1.58%"}
{"compound": "CC(C)CNC(=O)C(=O)NCC(c1ccc2c(c1)OCO2)N1CCOCC1", "note": "(stereo unspecified)", "inhibition": "-0.84%"}
{"compound": "CNC(=O)c1csc(Cc2c(Cl)sc3ccc(Cl)cc23)n1", "inhibition": "-5.66%"}
{"compound": "NC(=O)CSc1nnc(NC(=O)c2ccc(Br)o2)s1", "inhibition": "32.8% (active)"}
{"compound": "COc1ccc(CN2CCCCC2C)cc1OC", "note": "(stereo unspecified)", "inhibition": "7.17%"}
{"compound": "O=C(Oc1cccc(N2C(=O)C3C4c5ccccc5C(c5ccccc54)C3C2=O)c1)c1ccco1", "note": "(stereo unspecified)", "inhibition": "10.9%"}
{"compound": "COc1ccccc1Oc1ccc(N/C=C2/CCCC2=O)cc1", "inhibition": "33.3% (active)"}
{"compound": "O=C(CN1CCCCCC1)Nc1c(Cl)cc(Cl)cc1Cl", "inhibition": "3.42%"}
{"compound": "Cc1cccc(NC(=O)/C=C/c2ccc3c(c2)OCO3)n1", "inhibition": "28.3%"}
{"compound": "CC1(c2ccccc2)NC(=O)N(CC(=O)N2CC(=O)Nc3ccccc32)C1=O", "note": "(stereo unspecified)", "inhibition": "-7.8%"}
{"compound": "NC(=O)CC(NC(=O)Cc1ccc(Br)cc1)c1ccc(NC2CC3CCC2C3)c([N+](=O)[O-])c1", "note": "(stereo unspecified)", "inhibition": "-1.99%"}
{"compound": "Cc1ccc(-n2c(SCC(=O)NCCC3=CCCCC3)nc3n[nH]c(C)c3c2=N)cc1Cl", "inhibition": "-1.52%"}
{"compound": "COc1cccc(N2CCN(c3ccc4nnc(CCC(=O)N5CCN(C)CC5)n4n3)CC2)c1", "inhibition": "-6.09%"}
{"compound": "CC1(C)CC(=O)C2=C(C1)Nc1cc(C(=O)c3ccccc3)ccc1NC2c1ccccn1", "note": "(stereo unspecified)", "inhibition": "32.1% (active)"}
{"compound": "NC(=O)Cn1cc(C(=O)c2ccccc2F)c2ccccc21", "inhibition": "1.25%"}
{"compound": "CN1CCN(CCNC(=O)Nc2ccc([N+](=O)[O-])cc2)CC1", "inhibition": "35.1% (active)"}
{"compound": "O=C(CCNC(=O)c1ccccc1Cl)NN=Cc1ccco1", "inhibition": "10.8%"}
{"compound": "Cc1ccc(NC(=O)c2ccc(Oc3ncccn3)cc2)cc1", "inhibition": "11.6%"}
